Bioassay records from PubChem BioAssay.
Tb PFK block: blocks T. brucei phosphofructokinase; 330,000 compounds, 0.17% hits; Potency, µM (doses to about 57.5 µM), for the others: top-dose activity, negative = inhibition, most hits filed as inhibitors; T. brucei PFK, ADP-Glo luminescence;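 further: 0% = uninhibited 1x PFK enzyme wells and -100% = no-enzyme wells; nearly all actives have a fitted effect of over 60% in size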
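ADP-Glo luminescence quantified ADP after 45 min at room temperature, with 1.25 nM T. brucei PFK, 0.1 mM ATP and 0.5 mM fructose-6-phosphate in pH 8.0 TEA buffer. qHTS titrations up to 57 µM; curves classified by quality.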
PLK1 PBD inh: blocks phosphopeptide binding to human PLK1 polo-box domain; 360,000 compounds, 2.8% hits; Potency, µM, for inactives: max response, negative = inhibition, actives largely listed as inhibitors; Plk1 PBD binding of FITC phosphopeptide, fluorescence polarization; further: series mostly up to about 57 µM; on the % scale 0 is the no-effect control and ±100 the full control effect; nearly all actives have a fitted effect of over 65% in size
VDR inhibitor: inhibitors of human vitamin D receptor. VDR-SRC2-3 peptide fluorescence polarization, 2 h. Potency, µM, inactives show max response, negative = inhibition, actives largely listed as inhibitors. 400,000 compounds, 0.93% hits. AID 504847; further: on the % scale 0 is the no-effect control and ±100 the full control effect
Target sequence (P11473 whole entry, looked up): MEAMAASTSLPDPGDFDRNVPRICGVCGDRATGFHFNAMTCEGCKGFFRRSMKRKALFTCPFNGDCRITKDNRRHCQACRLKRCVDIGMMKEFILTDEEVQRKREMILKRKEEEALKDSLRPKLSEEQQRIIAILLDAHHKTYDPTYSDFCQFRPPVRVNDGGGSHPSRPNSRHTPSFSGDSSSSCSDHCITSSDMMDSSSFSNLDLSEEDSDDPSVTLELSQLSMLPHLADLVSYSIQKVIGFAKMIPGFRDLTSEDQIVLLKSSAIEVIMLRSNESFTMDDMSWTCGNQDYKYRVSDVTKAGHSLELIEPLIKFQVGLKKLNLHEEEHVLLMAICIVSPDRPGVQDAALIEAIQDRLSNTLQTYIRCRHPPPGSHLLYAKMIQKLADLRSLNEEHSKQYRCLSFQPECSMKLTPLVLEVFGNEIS
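Fluorescence polarization assay of small-molecule disruption of VDR binding to coregulator peptide SRC2-3. Compounds and controls pin-transferred, then read after 2 h incubation at ambient room temperature.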
BRCA1 expr up: activators of BRCA1 expression | AID 624202 | 380,000 compounds, 1.1% hits | Potency, µM (series often up to 46.1 µM), inactives show at the top dose activation, usual class: activators | MCF7-BRCA1-FFLuc reporter, luminescence, 48 h; response scale: scaled: vehicle 0%, 10 µM genistein 100%; further: nearly all actives have a fitted effect of over 80% in size
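Activators of BRCA1 expression were detected as increased firefly luciferase luminescence in engineered MCF7 cells after 48 h compound incubation. Signals were scaled to genistein 10 microM as full activation.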
* marks the source's active call; other numbers are inactive results; ? = inconclusive; . = no result given; ! = not confirmed by another sample. An excerpt weighted towards active compounds, which were near 3.9% of everything screened. The call rests on the fitted dose curve; in most records, active means well fitted curve in the direction sought with a large enough effect; inconclusive means small, poorly fitted or top-dose-only effect, or another doubt; inactive means no such curve, though single readings can be large; an effect the other way counts as inactive or inconclusive. Potency means the concentration at half of the fitted maximal effect.

SMILES | Tb PFK block | PLK1 PBD inh | VDR inhibitor | BRCA1 expr up
CCOc1cccc(C=NNc2ccc(S(=O)(=O)Nc3ccccc3C(=O)O)cc2[N+](=O)[O-])c1O | 15% | ? | -9% | 1%
Cc1ccccc1OCC(O)Cn1c(SC(C)C)nc2c1c(=O)[nH]c(=O)n2C (stereo not given) | -8% | 30µM* | ? | -20%
CCN(C)C1CN(Cc2cn(Cc3ccc(F)cc3)nn2)S(=O)(=O)C1 (stereo not given) | . | 1% | . | 12%
COC(=O)c1nc(NC(C)=O)n[nH]1 | 4% | . | . | .
Cc1cc(I)ccc1Nc1nc(NCCN2CCOCC2)nc(N2CCOCC2)n1 | . | . | . | 0%
Cc1ccc(S(=O)(=O)Nc2nc(C)c(NC(=O)OCCCl)s2)cc1 | 2% | -14% | 89µM* | -17%
CCOCc1nnc(NC(=O)c2cc(C(=O)OC)cc([N+](=O)[O-])c2)s1 | 0% | 27µM* | -5% | -1%
CCNC(=O)CC1C(=O)N(c2ccc(F)cc2)C(=O)N1Cc1ccccn1 (stereo not given) | 2% | 27µM* | ? | 0%
CN1CCS/C1=C/C=C1\SC(=S)N(CC(=O)O)C1=O | 0% | 120% | -16% | 3%
COc1ccc(CS(=O)(=O)/C(Cl)=C(/Cl)C(=O)Nc2ccc(OC)nc2)cc1 | 4% | ? | 40µM* | -100%
CCOc1cc(C(=O)NCCc2ccc(S(N)(=O)=O)cc2)cc(OCC)c1OCC | -2% | 30µM* | -23% | -5%
O=C(Nc1ccc(S(=O)(=O)N2CCC(c3nc4ccccc4s3)CC2)cc1)c1ccccc1 | . | . | 16% | .
Cc1cc(C(=O)CN2C(=O)NC3(CCCCC3)C2=O)c(C)n1-c1ccc2c(c1)OCO2 | 3% | 24µM* | ? | -17%
O=C(O)c1cc(-c2ccc(-c3ccc(F)cc3)o2)nc2ccccc12 | -7% | 15µM* | ? | 48%
CCN(C(=O)Cn1c(=O)oc2ccccc21)c1cccc(C(F)(F)F)c1 | 3% | -3% | 5% | -12%
COc1ccc(OCCN(C)Cc2c(O)ccc3ccccc23)cc1 | 0% | 8.4µM* | ? | -22%
CCOc1ccc(/C=C/C(=O)c2ccc(-c3ccccc3)cc2)cc1 | 4% | -24% | -17% | 11%
O=C(C[C@@H]1CC[C@H](NC(=O)Cc2ccccn2)[C@@H](CO)O1)NCCc1ccccc1 | . | -11% | . | .
O=C(NC1CCCC1)c1cc(S(=O)(=O)N2CCCC2)ccc1Cl | -8% | -8% | -9% | 1%
Fc1ccccc1/C=N/n1c(COc2ccccc2)n[nH]c1=S | ? | 24µM* | -6% | -4%
Cc1cc(SCC(=O)NN)c2cc(Br)ccc2n1 | -15% | ? | 28µM* | -35%
CCNc1nc(C#N)nc(Nc2ccccc2)n1 | . | . | ? | -45%
Cc1ccc(C)c(OC(=O)C2CSC3(C)CCC(=O)N23)c1C (stereo not given) | -8% | -2% | -9% | -4%
CC1=C(/C=C/C(C)=C/C=C/C(C)=C/C(=O)Oc2c(C)c(C)c3c(c2C)CC[C@@](C)(CCC[C@H](C)CCC[C@H](C)CCCC(C)C)O3)C(C)(C)CCC1 | . | . | -4% | .
O=C(O)CSCCc1ccccn1 | 2% | 30µM* | 1% | 0%
SMILES | Tb PFK block | PLK1 PBD inh | VDR inhibitor | BRCA1 expr up
O=C(O)C(=Cc1ccncc1)c1cccc2ccccc12 | . | -6% | . | -18%
O=C(Nc1cccc(C(F)(F)F)c1)C1CCCN(S(=O)(=O)c2cccc3nsnc23)C1 (stereo not given) | . | . | -13% | 2%
O=[N+]([O-])c1cc(S(=O)(=O)Nc2ccccc2)ccc1N1CCN(c2ccc(O)cc2)CC1 | -11% | 5% | -7% | -26%
CCCn1c(SCC(=O)Nc2cc(S(=O)(=O)N3CCOCC3)ccc2OC)n[nH]c1=O | -9% | 30µM* | 13% | 7%
CCOC(=O)C(=C1Nc2ccccc2N1)n1c(-c2cnccn2)nc2ccccc21 | . | -9% | . | 29%
C=CCn1c(SCC(=O)N(CC)C2CCS(=O)(=O)C2)nc2scc(-c3ccccc3)c2c1=O (stereo not given) | . | 7% | -7% | -21%
Cc1cccc(CSCc2ccc(C(=O)O)o2)c1 | 2% | 24µM* | -6% | 33%
COC(=O)C(N)CS (stereo not given) | . | . | 18µM* | .
O=C(CCSc1ccc(Cl)cc1)N1CCOCC1 | 0% | -21% | -7% | 7.9µM*
CCC(NC(C)C)C(O)c1ccc(O)c(O)c1 (stereo not given) | -6% | -12% | 50µM*! | 5%
CC(Sc1ccc(S(=O)(=O)N2CCCCC2)cn1)C(N)=O (stereo not given) | . | -1% | . | 10%
COc1ccccc1CCNC(=O)c1csc2c1CCCC2 | 3% | -12% | -9% | 41%
Cc1ccc(NC(=O)N/C=C/c2ccc(Cl)cc2)cc1 | 1% | 27µM* | -5% | 26%
CCCCn1c(NC(C)=O)c(C#N)c2nc3ccccc3nc21 | 10% | -9% | ? | 0%
Oc1ccc(Br)cc1C=Nc1cccn2cc(-c3ccccc3)nc12 | -18% | -10% | -13% | 6.3µM*
O=C(Nc1cccc2ccccc12)c1cnn2c1NC(=C1CC1)C=C2C(F)F | . | . | . | -20%
CC(=O)NC(Cc1ccc(O)cc1)C(=O)NCC(N)C(=O)c1ccccc1 (stereo not given) | . | . | . | 29%
N#Cc1c(NC(=O)C2CC(c3ccccc3O)=NO2)sc2c1CCC2 (stereo not given) | 0% | 19µM* | 7% | 18%
Clc1ccc(-n2nnc(-c3cccnc3Cl)n2)cc1Cl | 4% | -10% | -1% | 4µM*
O=C(O)c1ccc(N/N=C/C2=Cc3ccccc3OC2)cc1 | 1% | 24µM* | -18% | ?
NC(=S)NCCC[C@H](N)C(=O)O | . | . | 50µM* | .
Cc1ccc(-c2csc3ncn(CC(=O)N4CCOCC4)c(=O)c23)cc1C | 2% | 30µM* | -1% | 0%
C[C@@H]1CN([C@@H](C)CO)C(=O)c2cc(NC(=O)CCN3CCOCC3)ccc2O[C@@H]1CN(C)C(=O)Nc1ccccc1 | 4% | -5% | -6% | 1%
N/C(=N\OC(=O)c1ccc2c(c1)OCO2)c1ccc(Cl)cc1 | -2% | -5% | -7% | 8.9µM*
C=CCn1c(NC(=O)c2ccc(Br)o2)c(C(=O)OCC)sc1=S | -12% | 6.7µM* | 89µM* | 6%
SMILES | Tb PFK block | PLK1 PBD inh | VDR inhibitor | BRCA1 expr up
Cc1cccc(NC(=O)c2ccc(CNS(=O)(=O)c3ccc4c(c3)C(C)(C)C(=O)N4C)cc2)c1 | . | . | 2% | .
Nc1ccc2nc(-c3ccc(N)c(Cl)c3)[nH]c2c1 | ? | -8% | 2% | 4.5µM*
[O-]c1n[n+](-c2ccc(Cl)cc2Cl)cc2ccccc12 | -2% | -10% | 12% | -11%
O=C(Oc1ccc(=O)n(-c2ccccc2)n1)c1ccc(Cl)cc1 | -19% | ? | 0% | 2%
CCOC(=O)C1Nc2ccc(Br)cc2C2C=CCC12 (stereo not given) | -3% | ? | ? | -10%
COc1cc(NS(=O)(=O)c2ccc(Nc3nc(-c4ccccn4)cs3)cc2)nc(OC)n1 | 6% | -22% | -1% | 5%
